Measurements from PubChem BioAssay AID720549 (National Center for Advancing Translational Sciences (NCATS), 2013).
Records with an inconclusive call do not appear. Active and inactive are the calls of the source. Calls come from the whole dose curve; as a rule, active = well fitted inhibition curve with a large enough effect; inconclusive = small, poorly fitted or top-dose-only effect; inactive = flat fitted curve, though single readings scatter.

Molecular target: RecQ-like DNA helicase BLM (Homo sapiens) (UniProt P54132)
Sequence (P54132 whole entry, looked up): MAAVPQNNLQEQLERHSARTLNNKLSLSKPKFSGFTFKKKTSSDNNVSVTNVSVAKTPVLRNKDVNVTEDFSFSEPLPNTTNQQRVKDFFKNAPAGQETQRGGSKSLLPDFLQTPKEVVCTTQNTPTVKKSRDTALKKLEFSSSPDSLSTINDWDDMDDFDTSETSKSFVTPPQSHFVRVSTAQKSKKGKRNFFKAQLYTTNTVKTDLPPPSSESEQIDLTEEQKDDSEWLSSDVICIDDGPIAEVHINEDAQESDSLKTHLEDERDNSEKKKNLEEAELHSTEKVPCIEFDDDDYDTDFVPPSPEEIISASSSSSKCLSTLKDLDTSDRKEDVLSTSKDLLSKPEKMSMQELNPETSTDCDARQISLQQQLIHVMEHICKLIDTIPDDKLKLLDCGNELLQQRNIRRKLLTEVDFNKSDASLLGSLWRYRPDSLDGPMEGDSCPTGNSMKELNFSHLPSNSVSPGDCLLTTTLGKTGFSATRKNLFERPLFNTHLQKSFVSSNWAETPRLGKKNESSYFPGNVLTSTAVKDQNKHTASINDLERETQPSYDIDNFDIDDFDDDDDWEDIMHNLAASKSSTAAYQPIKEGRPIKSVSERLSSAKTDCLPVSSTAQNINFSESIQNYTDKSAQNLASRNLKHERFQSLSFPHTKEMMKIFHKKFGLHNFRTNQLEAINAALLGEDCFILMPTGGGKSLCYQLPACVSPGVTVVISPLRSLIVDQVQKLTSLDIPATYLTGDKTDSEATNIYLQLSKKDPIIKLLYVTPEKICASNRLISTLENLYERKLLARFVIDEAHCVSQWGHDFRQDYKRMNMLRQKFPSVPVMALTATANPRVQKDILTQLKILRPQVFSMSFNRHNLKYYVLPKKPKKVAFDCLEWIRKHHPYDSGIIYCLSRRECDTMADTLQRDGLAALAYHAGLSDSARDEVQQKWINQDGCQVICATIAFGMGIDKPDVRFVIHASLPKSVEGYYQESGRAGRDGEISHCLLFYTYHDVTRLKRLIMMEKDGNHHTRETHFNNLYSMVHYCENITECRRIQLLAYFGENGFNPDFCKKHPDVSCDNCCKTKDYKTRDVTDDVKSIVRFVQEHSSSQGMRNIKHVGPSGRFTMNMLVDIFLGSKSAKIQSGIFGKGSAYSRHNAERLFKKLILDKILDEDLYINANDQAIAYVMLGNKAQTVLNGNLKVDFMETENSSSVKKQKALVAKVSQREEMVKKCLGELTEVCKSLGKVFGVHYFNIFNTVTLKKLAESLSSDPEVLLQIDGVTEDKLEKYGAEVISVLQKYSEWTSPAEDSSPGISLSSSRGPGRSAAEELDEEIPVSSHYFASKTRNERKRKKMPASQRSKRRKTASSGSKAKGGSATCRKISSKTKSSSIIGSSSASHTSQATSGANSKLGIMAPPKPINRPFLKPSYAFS
Assay: qHTS for Inhibitors of Bloom's syndrome helicase (BLM): Helicase ATPase Orthogonal Confirmatory Assay for SAR
Excerpt: Human RecQ DNA helicases participate in maintenance of genome stability and DNA repair. While other types of helicases have been explored as targets for drug development, members of the RecQ family have remained less well characterized. Mutations of the Bloom helicase gene have been associated with the rare human genetic disease called Bloom syndrome. […] Moreover, identified inhibitors can be used in cells and animal models to examine the consequences of inhibition on the survival of cancer cells where it has been shown that BLM plays an important role.
A fluorescence-based, biochemical assay in 1536 well format was developed to evaluate inhibition of BLM DNA unwinding activity. This assay was used to screen the MLPCN library. […] This luminescence assay employs a purified BLM enzyme and a single stranded BLM oligo substrate ([…]). For this assay increase in luminescence signal is greater than or equal to 700 RLU. […]
Three microliter of reaction buffer (25mM Tris-HCl pH 8.0, 50mM NaCl, 2mM MgCl2, 1mM DTT, and 0.01% Tween- 20, and 2nM BLM enzyme) was dispensed into a 1536-well assay plates (Greiner, solid white medium-binding) via Aurora Discovery BioRAPTR Flying Reagent Dispenser (FRD). […] After 30 min at room temperature, the luminescence signal was detected using the ViewLux CCD imager. […]

N#Cc1ccc(NC(=O)Nc2nnc(-c3ccncc3)s2)cc1C(F)(F)F
outcome: inactive
